Laboratory results: publication PMC7862700, “An all-to-all approach to the identification of sequence-specific readers for epigenetic DNA modifications on cytosine”

Columns and labels:
Experiment in all cases: DAPPL (digital affinity profiling via proximity ligation, sequencing); 10 mM Tris-HCl pH 7.5, 50 mM NaCl, 1 mM DTT, 4% glycerol, room temperature, 30 min; GST-TFs on glutathione beads, 16-mer random dsDNA library, 0.1% formaldehyde crosslink after washing; high values mean tight binding
Conditions in all cases: protein: recombinant; tags: N-terminal GST; dsDNA, one strand shown
ELF1 = ELF1 (Homo sapiens, UniProt P32519 1-619)
Procedure, shortened: (§1)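 GST fusions of human transcription factors were expressed in yeast and captured with glutathione beads. Once given DNA barcodes and pooled alongside a tag-only sample, they were incubated for 30 min at room temperature with 200 nmole of a random double-stranded 16-mer DNA library in Tris/NaCl/DTT/glycerol buffer, then washed, crosslinked (0.1% formaldehyde), proximity-ligated, PCR-amplified and sequenced on an Illumina NextSeq500. The binding signal of each hexamer is its read frequency for a factor divided by its frequency for the tag-only sample.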

EHF = molecular target: T1, EHF (Homo sapiens, UniProt Q9NZC4 1-300)
T1 sequence: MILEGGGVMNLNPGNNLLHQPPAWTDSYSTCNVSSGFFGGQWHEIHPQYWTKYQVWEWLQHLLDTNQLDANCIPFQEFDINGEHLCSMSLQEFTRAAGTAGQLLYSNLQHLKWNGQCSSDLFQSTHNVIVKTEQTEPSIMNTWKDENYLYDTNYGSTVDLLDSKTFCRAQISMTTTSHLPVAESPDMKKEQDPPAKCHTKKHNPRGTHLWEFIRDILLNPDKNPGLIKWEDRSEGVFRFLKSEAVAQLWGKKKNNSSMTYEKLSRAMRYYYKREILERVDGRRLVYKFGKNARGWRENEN
Procedure, shortened: as §1

ELK3 = molecular target: T2, ELK3 (Homo sapiens, UniProt P41970 1-407)
T2 sequence: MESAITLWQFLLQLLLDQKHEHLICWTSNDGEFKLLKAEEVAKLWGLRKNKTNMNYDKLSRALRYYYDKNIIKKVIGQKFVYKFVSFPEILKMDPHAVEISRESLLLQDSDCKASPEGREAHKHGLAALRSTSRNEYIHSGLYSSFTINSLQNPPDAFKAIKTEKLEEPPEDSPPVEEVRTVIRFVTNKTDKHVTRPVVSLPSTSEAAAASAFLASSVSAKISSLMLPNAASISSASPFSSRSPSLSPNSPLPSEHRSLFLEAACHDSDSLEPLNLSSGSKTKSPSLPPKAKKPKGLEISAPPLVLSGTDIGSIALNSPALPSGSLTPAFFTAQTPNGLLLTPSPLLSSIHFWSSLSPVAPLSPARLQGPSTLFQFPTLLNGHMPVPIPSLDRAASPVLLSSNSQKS
Procedure, shortened: as §1

SPIC = molecular target: T3, SPIC (Homo sapiens, UniProt Q8N5J4 1-248)
T3 sequence: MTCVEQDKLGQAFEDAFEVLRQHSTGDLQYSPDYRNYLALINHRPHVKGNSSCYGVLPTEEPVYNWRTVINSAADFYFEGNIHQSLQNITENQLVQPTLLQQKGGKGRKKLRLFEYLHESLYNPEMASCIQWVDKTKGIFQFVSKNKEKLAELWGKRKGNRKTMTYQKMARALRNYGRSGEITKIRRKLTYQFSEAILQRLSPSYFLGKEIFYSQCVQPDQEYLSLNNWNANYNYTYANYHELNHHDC
Procedure, shortened: as §1

ELF4 = ELF4 (Homo sapiens, UniProt Q99607 1-663)
Procedure, shortened: as §1

ELK4 = molecular target: T4, ELK4 (Homo sapiens, UniProt P28324-2 1-405)
T4 sequence: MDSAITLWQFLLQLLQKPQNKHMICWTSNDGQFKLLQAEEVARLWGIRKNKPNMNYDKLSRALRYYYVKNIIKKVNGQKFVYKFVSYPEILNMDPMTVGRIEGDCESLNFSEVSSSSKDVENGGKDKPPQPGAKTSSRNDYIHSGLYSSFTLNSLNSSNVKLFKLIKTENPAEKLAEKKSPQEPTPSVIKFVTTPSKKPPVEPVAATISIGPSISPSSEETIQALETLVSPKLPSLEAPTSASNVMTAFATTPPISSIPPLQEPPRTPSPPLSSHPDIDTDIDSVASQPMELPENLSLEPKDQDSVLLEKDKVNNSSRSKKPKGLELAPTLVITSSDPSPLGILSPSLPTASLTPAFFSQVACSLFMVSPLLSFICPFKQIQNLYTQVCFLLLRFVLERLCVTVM
Procedure, shortened: as §1

ELF3 = molecular target: T5, ELF3 (Homo sapiens, UniProt P78545 1-371)
T5 sequence: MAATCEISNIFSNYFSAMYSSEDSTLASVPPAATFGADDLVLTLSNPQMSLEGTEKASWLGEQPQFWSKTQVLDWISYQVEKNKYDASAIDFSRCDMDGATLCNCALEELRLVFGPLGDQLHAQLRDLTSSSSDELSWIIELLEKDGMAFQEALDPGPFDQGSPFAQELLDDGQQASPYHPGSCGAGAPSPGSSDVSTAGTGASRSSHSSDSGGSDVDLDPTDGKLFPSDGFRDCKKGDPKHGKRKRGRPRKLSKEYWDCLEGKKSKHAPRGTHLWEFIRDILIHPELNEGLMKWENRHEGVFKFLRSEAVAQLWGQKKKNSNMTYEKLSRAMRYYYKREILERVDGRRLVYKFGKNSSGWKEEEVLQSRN
Procedure, shortened: as §1

ETV1 = ETV1 (Homo sapiens, UniProt P50549 1-477)
Procedure, shortened: as §1

ERF = molecular target: T6, ERF (Homo sapiens, UniProt P50548 1-548)
T6 sequence: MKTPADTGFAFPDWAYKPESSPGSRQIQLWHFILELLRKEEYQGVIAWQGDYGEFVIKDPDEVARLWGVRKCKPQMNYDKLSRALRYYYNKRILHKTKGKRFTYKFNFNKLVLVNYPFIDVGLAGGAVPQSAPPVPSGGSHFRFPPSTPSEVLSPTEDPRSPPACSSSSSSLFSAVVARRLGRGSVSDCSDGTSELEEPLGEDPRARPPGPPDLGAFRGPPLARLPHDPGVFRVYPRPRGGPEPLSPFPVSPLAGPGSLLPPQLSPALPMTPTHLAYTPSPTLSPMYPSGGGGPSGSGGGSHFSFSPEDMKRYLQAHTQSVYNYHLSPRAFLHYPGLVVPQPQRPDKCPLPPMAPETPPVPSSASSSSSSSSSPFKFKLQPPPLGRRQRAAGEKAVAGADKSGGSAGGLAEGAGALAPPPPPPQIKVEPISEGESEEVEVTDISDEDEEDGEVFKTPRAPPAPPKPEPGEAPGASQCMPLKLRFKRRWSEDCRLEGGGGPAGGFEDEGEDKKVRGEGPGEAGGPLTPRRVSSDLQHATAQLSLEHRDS
Procedure, shortened: as §1

ETV3L = molecular target: T7, ETV3L (Homo sapiens, UniProt Q6ZN32 1-361)
T7 sequence: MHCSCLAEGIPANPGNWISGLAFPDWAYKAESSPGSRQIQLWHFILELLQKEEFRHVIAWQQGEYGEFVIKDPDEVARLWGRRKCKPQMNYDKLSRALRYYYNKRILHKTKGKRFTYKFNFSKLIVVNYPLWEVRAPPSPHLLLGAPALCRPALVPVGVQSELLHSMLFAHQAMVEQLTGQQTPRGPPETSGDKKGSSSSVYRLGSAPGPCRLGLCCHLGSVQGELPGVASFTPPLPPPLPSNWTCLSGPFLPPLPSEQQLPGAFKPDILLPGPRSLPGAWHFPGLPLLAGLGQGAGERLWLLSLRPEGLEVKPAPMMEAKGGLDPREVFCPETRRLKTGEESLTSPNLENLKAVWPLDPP
Procedure, shortened: as §1

ETS2 = molecular target: T8, ETS2 (Homo sapiens, UniProt P15036 1-469)
T8 sequence: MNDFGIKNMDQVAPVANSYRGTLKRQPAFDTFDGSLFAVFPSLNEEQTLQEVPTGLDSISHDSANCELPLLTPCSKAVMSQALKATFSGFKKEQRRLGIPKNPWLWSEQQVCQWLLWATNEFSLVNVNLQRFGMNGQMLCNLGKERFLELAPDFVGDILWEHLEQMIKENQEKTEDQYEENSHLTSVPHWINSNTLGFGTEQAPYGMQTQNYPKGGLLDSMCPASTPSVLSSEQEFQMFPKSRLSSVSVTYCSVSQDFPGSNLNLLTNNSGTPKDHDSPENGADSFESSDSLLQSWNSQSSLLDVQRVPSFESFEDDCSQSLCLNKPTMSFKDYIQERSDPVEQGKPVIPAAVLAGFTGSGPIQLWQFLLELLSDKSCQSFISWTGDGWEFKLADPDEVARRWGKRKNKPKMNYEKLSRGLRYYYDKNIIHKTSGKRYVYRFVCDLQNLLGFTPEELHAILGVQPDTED
Procedure, shortened: as §1

ETV7 = molecular target: T9, ETV7 (Homo sapiens, UniProt Q9Y603 1-341)
T9 sequence: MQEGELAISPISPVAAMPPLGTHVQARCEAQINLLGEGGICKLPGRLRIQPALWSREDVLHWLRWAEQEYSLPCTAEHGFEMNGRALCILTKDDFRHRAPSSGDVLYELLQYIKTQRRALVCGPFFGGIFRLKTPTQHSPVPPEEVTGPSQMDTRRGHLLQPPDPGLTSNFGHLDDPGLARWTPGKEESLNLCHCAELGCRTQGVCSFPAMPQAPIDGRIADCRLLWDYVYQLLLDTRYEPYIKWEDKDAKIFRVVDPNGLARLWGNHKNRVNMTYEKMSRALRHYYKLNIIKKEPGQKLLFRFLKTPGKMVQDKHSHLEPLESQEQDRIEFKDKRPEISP
Procedure, shortened: as §1

ETV3 = molecular target: T10, ETV3 (Homo sapiens, UniProt P41162-2 1-143)
T10 sequence: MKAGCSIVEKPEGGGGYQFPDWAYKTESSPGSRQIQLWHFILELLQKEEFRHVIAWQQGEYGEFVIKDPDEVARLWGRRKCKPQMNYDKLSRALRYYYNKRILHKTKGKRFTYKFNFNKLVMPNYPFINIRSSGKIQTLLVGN
Procedure, shortened: as §1

ETV6 = ETV6 (Homo sapiens, UniProt P41212 1-452)
Procedure, shortened: as §1

ELK1 = molecular target: T11, ELK1 (Homo sapiens, UniProt P19419 1-428)
T11 sequence: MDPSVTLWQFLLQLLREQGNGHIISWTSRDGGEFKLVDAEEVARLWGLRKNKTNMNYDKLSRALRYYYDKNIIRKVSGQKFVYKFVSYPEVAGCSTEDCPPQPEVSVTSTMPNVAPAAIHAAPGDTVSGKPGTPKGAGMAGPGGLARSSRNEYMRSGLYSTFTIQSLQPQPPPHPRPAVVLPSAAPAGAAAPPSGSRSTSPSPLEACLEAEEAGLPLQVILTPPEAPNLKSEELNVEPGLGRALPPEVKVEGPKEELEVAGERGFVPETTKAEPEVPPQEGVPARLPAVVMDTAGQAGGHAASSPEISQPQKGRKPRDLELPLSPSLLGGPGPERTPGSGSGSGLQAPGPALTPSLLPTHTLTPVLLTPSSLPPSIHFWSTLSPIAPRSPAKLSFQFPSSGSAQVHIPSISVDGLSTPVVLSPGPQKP
Procedure, shortened: as §1

GABPA = molecular target: T12, GABPA (Homo sapiens, UniProt Q06546 1-454)
T12 sequence: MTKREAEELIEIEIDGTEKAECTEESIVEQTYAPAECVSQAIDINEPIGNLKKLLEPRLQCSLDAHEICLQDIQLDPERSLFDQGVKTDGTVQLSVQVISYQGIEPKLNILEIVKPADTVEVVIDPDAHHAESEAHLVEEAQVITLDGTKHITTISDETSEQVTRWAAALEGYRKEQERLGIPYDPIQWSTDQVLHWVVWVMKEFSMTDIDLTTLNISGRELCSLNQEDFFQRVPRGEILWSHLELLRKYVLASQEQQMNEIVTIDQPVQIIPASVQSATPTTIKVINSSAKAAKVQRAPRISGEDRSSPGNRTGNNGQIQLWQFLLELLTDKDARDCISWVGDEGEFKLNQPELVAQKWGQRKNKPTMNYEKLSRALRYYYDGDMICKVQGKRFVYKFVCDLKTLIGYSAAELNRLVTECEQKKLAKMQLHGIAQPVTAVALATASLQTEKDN
Procedure, shortened: as §1

SPIB = SPIB (Homo sapiens, UniProt Q01892 1-262)
Procedure, shortened: as §1

ELF1, sequence (P32519 whole entry, the tested form may be a part): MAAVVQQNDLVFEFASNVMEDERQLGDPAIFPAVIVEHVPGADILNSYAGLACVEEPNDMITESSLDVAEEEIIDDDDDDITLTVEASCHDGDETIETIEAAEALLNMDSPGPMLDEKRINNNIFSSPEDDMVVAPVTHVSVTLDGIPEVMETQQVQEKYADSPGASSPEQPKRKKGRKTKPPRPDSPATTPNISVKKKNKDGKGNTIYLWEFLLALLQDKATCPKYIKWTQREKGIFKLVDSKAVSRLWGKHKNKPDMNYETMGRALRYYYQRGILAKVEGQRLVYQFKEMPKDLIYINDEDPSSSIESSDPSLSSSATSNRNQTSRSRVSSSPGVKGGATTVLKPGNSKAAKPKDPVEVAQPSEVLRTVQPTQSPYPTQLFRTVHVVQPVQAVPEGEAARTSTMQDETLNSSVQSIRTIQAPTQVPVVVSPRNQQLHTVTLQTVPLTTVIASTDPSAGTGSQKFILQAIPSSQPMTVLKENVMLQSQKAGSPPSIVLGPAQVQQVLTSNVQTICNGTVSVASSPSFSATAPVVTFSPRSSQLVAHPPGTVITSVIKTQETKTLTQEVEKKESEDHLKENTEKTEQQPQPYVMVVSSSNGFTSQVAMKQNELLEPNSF
ELF4, sequence (Q99607 whole entry): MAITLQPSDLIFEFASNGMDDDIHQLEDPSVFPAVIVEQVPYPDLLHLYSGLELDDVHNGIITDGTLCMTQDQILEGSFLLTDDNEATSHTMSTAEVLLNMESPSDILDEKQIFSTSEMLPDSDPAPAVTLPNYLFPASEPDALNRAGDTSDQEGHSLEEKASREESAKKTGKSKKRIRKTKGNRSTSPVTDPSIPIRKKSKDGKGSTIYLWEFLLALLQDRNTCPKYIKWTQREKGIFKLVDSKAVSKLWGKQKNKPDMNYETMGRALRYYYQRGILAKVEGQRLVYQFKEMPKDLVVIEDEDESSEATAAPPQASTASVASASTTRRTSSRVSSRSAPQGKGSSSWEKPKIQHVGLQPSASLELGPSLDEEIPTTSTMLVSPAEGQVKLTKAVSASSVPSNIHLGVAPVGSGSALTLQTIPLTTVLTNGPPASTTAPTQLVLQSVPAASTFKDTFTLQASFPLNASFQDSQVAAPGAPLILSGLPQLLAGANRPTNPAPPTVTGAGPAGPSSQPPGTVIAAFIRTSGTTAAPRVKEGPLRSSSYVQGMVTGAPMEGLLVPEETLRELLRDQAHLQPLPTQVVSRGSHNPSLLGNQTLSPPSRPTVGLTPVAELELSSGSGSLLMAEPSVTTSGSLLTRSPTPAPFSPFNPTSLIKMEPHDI
ETV1, sequence (P50549 whole entry): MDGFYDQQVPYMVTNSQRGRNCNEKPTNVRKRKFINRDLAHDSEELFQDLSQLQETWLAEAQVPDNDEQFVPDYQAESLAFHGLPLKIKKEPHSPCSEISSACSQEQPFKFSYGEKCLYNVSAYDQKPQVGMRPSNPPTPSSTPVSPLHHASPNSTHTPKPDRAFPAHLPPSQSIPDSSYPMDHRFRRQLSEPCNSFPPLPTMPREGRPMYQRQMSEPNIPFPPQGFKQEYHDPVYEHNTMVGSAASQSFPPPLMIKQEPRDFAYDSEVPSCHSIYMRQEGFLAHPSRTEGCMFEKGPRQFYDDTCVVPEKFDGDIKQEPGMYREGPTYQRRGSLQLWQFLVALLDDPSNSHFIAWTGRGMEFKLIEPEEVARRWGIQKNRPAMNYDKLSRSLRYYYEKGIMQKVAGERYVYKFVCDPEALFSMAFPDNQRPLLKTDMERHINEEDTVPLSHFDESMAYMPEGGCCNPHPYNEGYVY
SPIB, sequence (Q01892 whole entry): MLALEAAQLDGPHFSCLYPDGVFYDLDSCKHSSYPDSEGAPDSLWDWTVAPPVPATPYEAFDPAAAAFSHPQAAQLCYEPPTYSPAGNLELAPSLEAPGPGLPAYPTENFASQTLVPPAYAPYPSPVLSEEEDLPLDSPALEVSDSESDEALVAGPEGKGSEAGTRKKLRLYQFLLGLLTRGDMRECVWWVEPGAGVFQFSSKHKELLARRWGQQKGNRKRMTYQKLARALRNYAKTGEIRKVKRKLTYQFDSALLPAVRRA
ETV6, sequence (P41212 whole entry): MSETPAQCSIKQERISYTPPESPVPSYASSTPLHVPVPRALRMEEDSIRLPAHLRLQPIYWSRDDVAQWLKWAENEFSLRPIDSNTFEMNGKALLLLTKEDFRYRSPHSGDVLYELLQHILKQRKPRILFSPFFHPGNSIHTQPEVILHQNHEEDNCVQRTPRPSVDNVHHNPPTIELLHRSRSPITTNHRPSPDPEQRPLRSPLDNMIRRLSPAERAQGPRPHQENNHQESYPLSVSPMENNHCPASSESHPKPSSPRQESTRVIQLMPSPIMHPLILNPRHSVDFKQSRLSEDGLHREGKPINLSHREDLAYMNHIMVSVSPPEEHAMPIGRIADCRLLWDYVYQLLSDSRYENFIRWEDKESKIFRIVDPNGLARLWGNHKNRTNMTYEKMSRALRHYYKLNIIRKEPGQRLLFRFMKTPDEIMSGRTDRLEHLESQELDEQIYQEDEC

With AGCTAG the binding signal (ELF1) was 1.06 fold enrichment (6-mer frequency, TF over GST control), the binding signal (EHF) was 1.02 fold enrichment (6-mer frequency, TF over GST control) and the binding signal (ELK3) was 1 fold enrichment (6-mer frequency, TF over GST control). The binding signal (SPIC) was 1.08 fold enrichment (6-mer frequency, TF over GST control), the binding signal (ELF4) was 1.05 fold enrichment (6-mer frequency, TF over GST control) and the binding signal (ELK4) was 1.01 fold enrichment (6-mer frequency, TF over GST control). For the same sequence, the binding signal (ELF3) was 1.1 fold enrichment (6-mer frequency, TF over GST control), the binding signal (ETV1) was 1.05 fold enrichment (6-mer frequency, TF over GST control) and the binding signal (ERF) was 1.08 fold enrichment (6-mer frequency, TF over GST control). For the same sequence, the binding signal (ETV3L) was 1.11 fold enrichment (6-mer frequency, TF over GST control), the binding signal (ETS2) was 1.07 fold enrichment (6-mer frequency, TF over GST control) and the binding signal (ETV7) was 1.17 fold enrichment (6-mer frequency, TF over GST control). The binding signal (ETV3) was 1.01 fold enrichment (6-mer frequency, TF over GST control) and the binding signal (ETV6) was 1.03 fold enrichment (6-mer frequency, TF over GST control).

With TGATAG the binding signal (ELK1) was 1.07 fold enrichment (6-mer frequency, TF over GST control), the binding signal (GABPA) was 1.03 fold enrichment (6-mer frequency, TF over GST control) and the binding signal (ELF1) was 1.09 fold enrichment (6-mer frequency, TF over GST control). For the same sequence, the binding signal (EHF) was 1.01 fold enrichment (6-mer frequency, TF over GST control), the binding signal (SPIB) was 1.05 fold enrichment (6-mer frequency, TF over GST control) and the binding signal (ELK3) was 1.09 fold enrichment (6-mer frequency, TF over GST control). For the same sequence, the binding signal (SPIC) was 1.05 fold enrichment (6-mer frequency, TF over GST control), the binding signal (ELF4) was 1.03 fold enrichment (6-mer frequency, TF over GST control) and the binding signal (ELK4) was 1.02 fold enrichment (6-mer frequency, TF over GST control). The binding signal (ERF) was 1.04 fold enrichment (6-mer frequency, TF over GST control), the binding signal (ETV3L) was 1.05 fold enrichment (6-mer frequency, TF over GST control) and the binding signal (ETS2) was 1.06 fold enrichment (6-mer frequency, TF over GST control). The binding signal (ETV3) was 1.05 fold enrichment (6-mer frequency, TF over GST control).
